The subject of this assay is P. falciparum stage V gametocytes. Also noted: BacTiter-Glo ATP luminescence viability of purified stage V gametocytes in 384-well plates, per cent inhibition versus DMSO. The conditions noted are these: 48 h, 5 µM, inhibitor.

Like-named read-outs stand apart in the source and are kept apart here. Out of some 13,000 compounds screened, about 3,200 (25%) showed an effect of 50% or more. The list shows a part of the results.

Usually % Inhibition stands for the drop in the measured response relative to a control, in per cent. With `CC(C)Nc1cc(C(=O)N[C@@H](Cc2ccccc2)[C@H](O)CNC2CCCCC2)cc(N2CCCCS2(=O)=O)c1` [TCMDC-135203], the “% Inhibition” value is on record as 21.45%.
For `O=C(Nc1ccc(Br)cc1)N(CCN1CCOCC1)CC(O)COCc1ccc(Cl)c(Cl)c1` (stereo not shown) [TCMDC-141490], the “% Inhibition” value came out at 5.181%.
As for `Cc1c(NC(=O)COc2ccc(Cl)cc2C(=O)c2cc(F)cc(C(F)(F)F)c2)ccc2ncsc12` [TCMDC-138907], the “% Inhibition” value is on record as 4.382%.
Same read-out and setting: next, `CCOc1ccc(Nc2ccc3nonc3c2S(=O)(=O)Nc2ccc(OCC)cc2)cc1` [TCMDC-138325]: -11.05%; `CCOc1cc(Cc2cnc(N)nc2N)cc(OCC)c1OCC` [TCMDC-137696]: -8.766%; `CN1CCN(c2ccc3nccc(CCN4CCC(NCc5ccc6c(n5)NC(=O)CO6)CC4)c3n2)CC1` [TCMDC-141580]: 8.776%.
The same measure, in the same setting: next, `CCOc1cc(C)ccc1N(C1CCN(CCCCNC(=O)c2ccc(-c3ccc(C(F)(F)F)cc3)cc2)CC1)S(=O)(=O)c1ccccc1` [TCMDC-138637]: 32.99%; `CCOc1ccc(OCC(=O)Nc2nc(-c3ccc(OC)cc3)c(C)s2)cc1` [TCMDC-124322]: 37.56%.
Turning to `CCC1N=C(N)N=C(N)N1OCc1ccc(Cl)c(Cl)c1` (stereo not shown) [TCMDC-131593], the “% Inhibition” value is recorded as 19.76%.
Regarding `CCOc1c(Br)cc(Br)cc1CNCCCCNc1nc2ccccc2[nH]1` [TCMDC-139968], the “% Inhibition” value is reported as 0.6072%.
As for `CCn1ncc2c(NC3CCOCC3)c(CNC(=O)c3ccnn3C)c(C)nc21` [TCMDC-136560], the “% Inhibition” value is recorded as 97.63%.
For `Cc1ccc(Nc2nccc(NCC(O)c3cccc(C(F)(F)F)c3)n2)cc1` (stereo not shown) [TCMDC-136583], the “% Inhibition” value is -0.2999%.
On the same count and under the same terms, the value for `O=C(c1cccc(Br)c1)N1CCN(c2ccc([N+](=O)[O-])c(NC3CC3)c2)CC1` [TCMDC-123536] was 60.19%; that for `CCCCCCCN1CC[C@@H](CCCc2ccnc3ccc(OC)cc23)[C@@H](CCN)C1` [TCMDC-139278] was 113.6%; that for `CCOC(=O)CCCCCNC[C@H](O)c1ccccc1` [TCMDC-131776] was -2.137%.
In the case of `COc1cc(-c2nc(-c3ccccc3)c(-c3ccc([N+](=O)[O-])cc3)[nH]2)cc(OC)c1O` [TCMDC-125529], the “% Inhibition” value amounted to -60.07%.
Same read-out and setting: next, `CCc1nnc2sc(-c3cccc(NC(=O)c4ccc(C)c([N+](=O)[O-])c4)c3)nn12` [TCMDC-125124]: -17.45%; `O=C(Nc1cccc(OC2CCN(Cc3ccccc3)CC2)c1)c1ccc(Cl)c(Cl)c1` [TCMDC-139542]: 5.419%.
On the same count and under the same terms, next, `COc1ccc(N2CCN(CCCCNC(=O)c3ccc(NC(=O)c4cccc(Cl)c4)cc3)CC2)c(OC)c1` [TCMDC-138183]: 74.19%.
In the case of `OC1(c2ccccc2)CCN(Cc2cccc(-c3c[nH]c4nc(NC5CCCC5)ncc34)c2)C1` (stereo not drawn) [TCMDC-133775], the “% Inhibition” value is given as -50.17%.
Turning to `Oc1ccc(CCNCCCCCCNCCc2ccc(Br)cc2)cc1O` [TCMDC-131263], the “% Inhibition” value is on record as 95.59%.
Regarding `CN(CCS(C)(=O)=O)Cc1ccc(-c2ccc3ncnc(Nc4ccc(OCc5cccc(F)c5)c(Cl)c4)c3c2)o1` [TCMDC-138629], the “% Inhibition” value is recorded as -22.68%.
`Cc1cc(C(=O)Nc2ccc3c(c2)CCN3C2CCN(Cc3ccc(F)cc3Cl)C2)no1` (stereo not shown) [TCMDC-135081]: the “% Inhibition” value stood at 2.936%.
Regarding `O=C(NCc1ccccc1)NC1CCN(c2ccnc3cc(Cl)ccc23)C1` (stereo not shown) [TCMDC-133402], the “% Inhibition” value is reported as -15.46%.
On the same count and under the same terms, next, `COc1ccc2c(c1)CC1CN(CCCCNC(=O)c3ccc(NC(=O)c4cc(Cl)cc(Cl)c4)cc3)CCN1C2` (stereo not drawn) [TCMDC-138223]: -15.2%; `CC(=O)Nc1cccc(C(=O)Nc2ccc(-c3ccc(-c4nc5cccc(C)c5[nH]4)s3)cc2)c1` [TCMDC-132143]: -2.133%; `COc1ccccc1-n1c(SCC(=O)c2ccc3c(c2)CC(=O)N3C)nnc1-c1cccs1` [TCMDC-124819]: 56.33%.
For `CC(C)(C)c1ccc(CN2CCCCC(NC(=O)c3cc(-c4ccccc4F)cs3)C2)cc1` (stereo not shown) [TCMDC-134465], the “% Inhibition” value was 82.77%.
Same read-out and setting: the value for `Oc1ccccc1CCNCC1CCc2ccccc2C1` (stereo not shown) [TCMDC-138024] was -11.67%; that for `Cc1ccc(NC(=O)c2cc(S(=O)(=O)NC(C)(C)C)ccc2C)nc1` [TCMDC-125009] was 54.13%; that for `O=C(Nc1nc(-c2ccccn2)cs1)c1ccc(S(=O)(=O)N2CCc3ccccc32)cc1` [TCMDC-125432] was 10.03%.
Still for that read-out and setting: the value for `CCOc1cc(C(=O)N[C@@H](Cc2ccccc2)[C@H](O)CNC(C)(C)c2cccc(OC)c2)cc(N2CCCS2(=O)=O)c1` [TCMDC-134403] was 22.2%.
On to `CNCCCNc1ccnc2cc(Cl)ccc12` [TCMDC-125233], for which the “% Inhibition” value was determined as 36.92%.
Turning to `O=C(Nc1ccc(Cl)cc1)c1cccc2[nH]c(C(F)(F)F)nc12` [TCMDC-141578], the “% Inhibition” value was found to be 11.96%.
As for `O=C(Nc1ccc(Br)cc1)c1cc(Br)ccc1NS(=O)(=O)c1cc(C(F)(F)F)cc(C(F)(F)F)c1` [TCMDC-139753], the “% Inhibition” value worked out at -9.383%.
On to `COc1ccc2nccc([C@@H](O)CN3CCC(NCCOc4cccc(F)c4F)CC3)c2c1` [TCMDC-140644], for which the “% Inhibition” value is 24.45%.
On to `O=C(NC1CC1)c1cnc(N2CCCC(c3ccccc3)C2)c(Cl)c1` (stereo not shown) [TCMDC-134608], for which the “% Inhibition” value was found to be 7.948%.
In the case of `O=C(c1ccccc1F)N(Cc1ccc(Cl)cc1)c1ccccn1` [TCMDC-124909], the “% Inhibition” value is listed as -19.06%.
In the case of `Cc1nc2nc(N)nc(N)c2c(C)c1Cc1ccc(N)cc1` [TCMDC-137633], the “% Inhibition” value turned out to be -5.029%.
Consider `O=C(NC1CCC(CN2CCC(c3c[nH]c4ccccc34)CC2)CC1)c1cc(-c2ccccc2Cl)n(-c2cccc(Cl)c2)n1` (stereo not shown) [TCMDC-140354], for which the “% Inhibition” value worked out at -13.83%.
As to `CC[C@H]1CN2CC[C@@H]1C[C@H]2[C@H](O)c1cc(N2CCC(C)CC2)nc2ccc(OC)cc12` [TCMDC-141419], the “% Inhibition” value was found to be 96.92%.
Turning to `CN(C)Cc1ccc2nc(-c3cccc(Cc4cc(Cl)ccc4OCc4ccc(Cl)cc4F)n3)[nH]c2c1` [TCMDC-136892], the “% Inhibition” value amounted to 34.33%.
`Cc1cc(C(=O)CN2C(=O)NC(C)(c3cccc4ccccc34)C2=O)c(C)n1Cc1ccco1` (stereo not drawn) [TCMDC-125264]: the “% Inhibition” value was 12.34%.
As to `CCCOc1ccc(CCCON2C(N)=NC(N)=NC2(C)C)cc1` [TCMDC-131757], the “% Inhibition” value was 14.14%.
For the compound `C=CCOC(=O)N1CCC(CNCc2cccc(-c3ccc(-c4nc5cc(C(F)(F)F)ccc5[nH]4)cc3)c2)C1.O=C(O)C(F)(F)F` (stereo not drawn) [TCMDC-133042], the “% Inhibition” value is -7.537%.
Regarding `O=C1OC2(CN1CC1CCN(Cc3ccc(O)c(Cl)c3)CC1)c1ccccc1-c1ccccc12` [TCMDC-136071], the “% Inhibition” value was found to be 20.11%.
`O=C(Nc1ccc2ccccc2c1)N(CCCn1ccnc1)Cc1csc(-c2ccc(CNCc3ccccc3)cc2)n1` [TCMDC-141798]: the “% Inhibition” value worked out at 15.32%.
`Cc1[nH]c2ccc(NS(C)(=O)=O)cc2c1C1CCN(CCC2CCN(C(=O)/C=C/c3ccc(Cl)c(Cl)c3)CC2)CC1` [TCMDC-140126]: the “% Inhibition” value came out at -29.87%.
Still for that read-out and setting: next, `O=C(NC1CCCCC1)C(c1cccs1)N(CCc1ccccc1)C(=O)c1ccco1` (stereo not drawn) [TCMDC-123798]: -17.48%; `COc1ccc(C(=O)CCC(=O)N(Cc2ccc(-c3ccc(CNCCc4ccccc4)cn3)cc2)C(C)CN(C)C)cc1F` (stereo not shown) [TCMDC-141554]: 109.3%; `Cc1ccc(C(C)C)cc1CON1C(N)=NC(N)=NC1(C)C` [TCMDC-131323]: 26.53%.
`CCC(CCON1C(N)=NC(N)=NC1(C)C)c1ccc(Cl)cc1` (stereo not shown) [TCMDC-131710]: the “% Inhibition” value is recorded as 30.1%.
Still for that read-out and setting: the value for `Cn1cnc(-c2ccc3c(c2)CCN(CCC2CCC(NC(=O)/C=C/c4ccc(F)cc4)CC2)CC3)c1` (stereo not shown) [TCMDC-140338] was 59.86%.
The same measure, in the same setting: the value for `COc1ccc(CNC2Cc3ccccc3C2)cc1-c1ccc(OC)c(S(=O)(=O)NCCN2CCCC2)c1` [TCMDC-132251] was 107.6%; that for `Cn1c(CN2CCC(N3CCc4cc(NC(=O)c5ccco5)ccc43)C2)cc2ccccc21` (stereo not drawn) [TCMDC-135073] was 32.96%.
The same measure, in the same setting: next, `CCN(CC)CCCCNc1cc(-c2[nH]c(C(C)(C)C)nc2-c2ccc3cc(OC)ccc3c2)ccn1` [TCMDC-141246]: 101.1%; `CN1CCN(c2cc(-c3cccc(C(F)(F)F)c3)nc(-c3ccncc3)n2)CC1` [TCMDC-125413]: 29.7%.
As for `CCCCc1ccc2[nH]c(NC(=O)OC)nc2c1` [TCMDC-131798], the “% Inhibition” value was -12.96%.
As to `NCC(=O)c1cc2c(cc1N)OCCO2` [TCMDC-131879], the “% Inhibition” value is reported as -22.77%.
On to `FC(F)(F)c1ccc(NC(=S)NC2CCC(CN3CCC(c4c[nH]c5ccccc45)CC3)CC2)cc1` (stereo not shown) [TCMDC-140198], for which the “% Inhibition” value (% Inhibition) is recorded as 109.8%.
In the case of `O=C(Nc1ccccc1Cl)NC1CCC(CN2CCC(c3c[nH]c4ccccc34)CC2)CC1` (stereo not shown) [TCMDC-140176], the “% Inhibition” value (% Inhibition) is on record as -4.106%.
With `FC(F)(F)c1ccc(NC(=S)NC2CCC(CN3CCC(c4c[nH]c5ccccc45)CC3)CC2)cc1` (stereo not shown) [TCMDC-140178], under “% Inhibition”, the “% Inhibition” value stood at 78.37%.
As to `C=C[C@]1(C)C[C@@H](OC(=O)NC(=O)CCCS(=O)(=O)c2nnc(C)s2)[C@]2(C)[C@H](C)CC[C@]3(CCC(=O)[C@H]32)[C@@H](C)[C@@H]1O` [TCMDC-140927], the “% Inhibition” value is given as 24.97%.
For the compound `O=C(Nc1ccccc1)c1ccc(-c2cc3ccncc3cc2OC2CCNCC2)s1` [TCMDC-134227], the “% Inhibition” value worked out at 77.06%.
Consider `Nc1nc(N)c2c(ccc3c2ccn3Cc2ccccn2)n1` [TCMDC-137980], for which the “% Inhibition” value is given as 111.5%.
As to `O=C(Nc1ccc([N+](=O)[O-])cc1)Nc1nc2ccc(Cl)cc2s1` [TCMDC-123703], the “% Inhibition” value is given as 38.6%.
As to `O=C(Nc1ccccc1Cl)NC1CCC(CN2CCC(c3c[nH]c4ccccc34)CC2)CC1` (stereo not shown) [TCMDC-140196], the “% Inhibition” value (% Inhibition) came out at 17.3%.

Source of the values: article PMC4552634, “A New Set of Chemical Starting Points with Plasmodium falciparum Transmission-Blocking Potential for Antimalarial Drug Discovery” (PLoS ONE, 2015).
